Assay results taken from PubChem BioAssay (NCI).
About 79,000 compounds went through this panel and 15% of them were active in at least one assay; those are over-represented in the sample as a whole. Unmarked numbers belong to inactive results. Active and inactive are the calls of the source. Cut-off read from the data, not from the text of the source: active = growth inhibition above about 70%; inactive = the rest.

Assays:
[1] = NCI Yeast Anticancer Drug Screen. Data for the rad50 strain (AID 155);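 note: 0% = growth of vehicle-only cultures of the same strain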; details: S. cerevisiae rad50 strain growth inhibition, stronger effect = higher value
Procedure, shortened: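 Inhibition values express reduced yeast growth in compound-treated cultures relative to vehicle-treated controls.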

[2] = NCI Yeast Anticancer Drug Screen. Data for the mec2-1 strain (AID 157); details: S. cerevisiae mec2-1 strain, stronger effect = higher value
Procedure, shortened: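 Each compound was tested on mec2-1 yeast, a strain altered in DNA damage repair or cell cycle control. Growth inhibition is reported relative to vehicle.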

[3] = NCI Yeast Anticancer Drug Screen. Data for the sgs1 mgt1 strain (AID 161);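 note: 0% = growth of cultures given vehicle only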; details: S. cerevisiae sgs1 mgt1 strain, stronger effect = higher value
Procedure, shortened: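 Test agents were incubated with a DNA-repair-mutant yeast strain. Growth was then read and compared against vehicle-treated controls.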

[4] = NCI Yeast Anticancer Drug Screen. Data for the cln2 rad14 strain (AID 165);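 note: 0% = growth equal to vehicle treated cultures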; details: S. cerevisiae cln2 rad14 strain, stronger effect = higher value
Procedure, shortened: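 Test compounds were added to cln2 rad14 yeast cultures; inhibition of growth was then determined by comparison with vehicle treatment.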

[5] = NCI Yeast Anticancer Drug Screen. Data for the bub3 strain (AID 167); details: S. cerevisiae bub3 mutant strain, stronger effect = higher value
Procedure, shortened: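 Steps: expose the mutant yeast strain to compound; grow alongside vehicle-treated cultures; measure growth; express inhibition against the vehicle cultures.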

[6] = NCI Yeast Anticancer Drug Screen. Data for the mlh1 rad18 strain (AID 175); details: S. cerevisiae mlh1 rad18 strain growth inhibition, stronger effect = higher value
Procedure, shortened: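 Inhibition values reflect reduced growth of mutant yeast versus vehicle-treated controls following compound exposure; the mutations affect DNA damage repair.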

[7] = at 5.0 µM (retest, dose inferred, filed as 0.5)
[8] = at 50.0 µM (retest, dose inferred, filed as 5.0)

Compound	growth inhibition [1, 7]	growth inhibition [1, 8]	growth inhibition ([1]; at 50.0 µM)	growth inhibition [2, 7]	growth inhibition [2, 8]	growth inhibition ([2]; at 50.0 µM)	growth inhibition [3, 7]	growth inhibition [3, 8]	growth inhibition ([3]; at 50.0 µM)	growth inhibition [4, 7]	growth inhibition [4, 8]	growth inhibition ([4]; at 50.0 µM)	growth inhibition [5, 7]	growth inhibition [5, 8]	growth inhibition ([5]; at 50.0 µM)	growth inhibition [6, 7]	growth inhibition [6, 8]	growth inhibition ([6]; at 50.0 µM)
Clc1nc(Cl)nc(N2CCCc3ccccc32)n1	-24%	78% (active)	69.1%	-10%	78% (active)	70.9% (active)	-19%	67%	85.9% (active)	22%	56%	74.7% (active)	-10%	91% (active)	79% (active)	2%	82% (active)	74.3% (active)
CCCCCCCCNS(=O)(=O)c1ccc(N)cc1	4%	9%	80.8% (active)	0%	2%	25.2%	7%	2%	70.5% (active)	2%	0%	16.8%	1%	0%	61.2%	6%	2%	79.2% (active)
COc1ccc2c(C(=O)c3ccccc3)c3[n+](cc2c1OC)CCc1cc2c(cc1-3)OCO2	-1%	38%	65.7%	-21%	22%	53.6%	-4%	20%	52.1%	-4%	21%	30.1%	-4%	24%	50.3%	-2%	24%	75.5% (active)
COc1ccc(C=C(C(=O)c2ccccc2)C(=O)c2ccccc2)cc1	12%	95% (active)	91.3% (active)	-7%	96% (active)	92.3% (active)	-6%	94% (active)	91.3% (active)	14%	95% (active)	88.5% (active)	16%	98% (active)	92% (active)	-12%	98% (active)	90.8% (active)
O=C(CCCSCCCC(=O)NNc1ccccc1)NNc1ccccc1	31%	88% (active)	96.2% (active)	16%	95% (active)	40.7%	30%	94% (active)	87.4% (active)	21%	92% (active)	86.7% (active)	45%	98% (active)	96.5% (active)	54%	98% (active)	97.8% (active)
CN(C)C(=O)c1cc(Cl)cc(-c2ccccc2)c1O	1%	67%	40.5%	1%	74% (active)	32.1%	-1%	68%	46.1%	-5%	38%	-6.75%	1%	86% (active)	60.2%	1%	93% (active)	78.8% (active)
C=C1C(=O)O[C@@H]2C[C@@]3(C)CCC[C@H](C)C3=C[C@H]12 (tested in a mixture with another compound)	9%	96% (active)	91.8% (active)	14%	97% (active)	93% (active)	4%	97% (active)	92.3% (active)	30%	91% (active)	90% (active)	13%	98% (active)	91.2% (active)	19%	98% (active)	91.5% (active)
O=C(CSSCC(=O)Nc1ccccc1)Nc1ccccc1	-6%	15%	29.6%	1%	35%	17.5%	1%	-10%	54.8%	-5%	10%	48.2%	-12%	6%	22.8%	-12%	19%	22%
CC(C)CCCC(=O)CCCCCCC(=O)CCN(O)C(=O)C(N)CO (configuration not stated)	98% (active)	98% (active)	92.9% (active)	99% (active)	99% (active)	93.5% (active)	98% (active)	99% (active)	94.2% (active)	96% (active)	97% (active)	90.5% (active)	99% (active)	98% (active)	93.4% (active)	98% (active)	98% (active)	92% (active)
